An excerpt weighted towards active compounds, which were near 1.3% of everything screened.
eLon inh – E. coli protease La inhibition. 360,000 compounds, 0.42% hits. inhibition, % at 7.94 µM. purified E. coli Lon protease, fluorescence polarization; in the data active = inhibition above about 13%, passing the limit was not always enough;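 also: 0% = enzyme with probe and DMSO and 100% = no enzyme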
EBV gp42 block – EBV gp42 inhibition; inhibition, % (tested at 21.74 µM); Q1HVG2; 220,000 compounds, 0.42% hits; Fluorescence polarization binding assay, mP read-out; in the data active = inhibition above about 50%
Target sequence (Q1HVG2 whole entry, looked up): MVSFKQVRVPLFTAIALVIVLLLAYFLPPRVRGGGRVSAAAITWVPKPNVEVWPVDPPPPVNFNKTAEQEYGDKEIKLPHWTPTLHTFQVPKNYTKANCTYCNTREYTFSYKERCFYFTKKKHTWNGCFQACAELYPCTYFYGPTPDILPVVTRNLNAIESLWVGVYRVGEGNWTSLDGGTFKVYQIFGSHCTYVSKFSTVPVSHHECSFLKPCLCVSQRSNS
BCLXL inh – blocks human Bcl-xL binding to Bim BH3 peptide; Q07817; GST-Bcl-xL / FITC-Bim BH3 peptide fluorescence polarization; inhibition, % at 10.9 µM; 320,000 compounds, 0.7% hits; AID 2129;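 active = inhibition above the mean of all tested compounds plus 3 SD, cutoff set per campaign, cut at about 30% in these data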;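 also: 0% = DMSO wells and 100% = unlabeled Bim-BH3 peptide competitor; inhibitors lower millipolarization by displacing the labeled peptide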
Target sequence (Q07817 whole entry, looked up): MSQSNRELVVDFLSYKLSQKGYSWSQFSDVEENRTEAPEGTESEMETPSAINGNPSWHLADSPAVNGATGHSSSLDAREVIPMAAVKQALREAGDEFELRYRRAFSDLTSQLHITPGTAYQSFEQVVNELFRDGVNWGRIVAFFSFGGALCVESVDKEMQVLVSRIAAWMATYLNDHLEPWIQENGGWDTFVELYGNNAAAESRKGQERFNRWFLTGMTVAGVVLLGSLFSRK
GLD-1 TGE inh – GLD-1-TGE RNA interaction inhibition (C. elegans) | 320,000 compounds, 0.44% hits | inhibition, % at 5.96 µM | purified GLD-1 + fluorescein TGE RNA, fluorescence polarization | Q17339;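 active = percent inhibition above a per-plate cutoff, the plate mean of test compounds plus 3 SD, cut at about 30% in these data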;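 also: 0% = DMSO wells with GLD-1 and probe and 100% = wells lacking GLD-1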
MEX-5 binding – C. elegans MEX-5 TCR-2 RNA binding activity; Q9XUB2; MEX-5/FITC-TCR2 RNA binding, fluorescence polarization; active compounds read low; activity score (negative = inhibition of binding), % at 10 µM; 300,000 compounds, 0.38% hits; AID 1832;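 active = inhibition past about -25% in most replicates, and total fluorescence under double the plate's negative control median, limit read from the data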;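 also: 0% = DMSO and -100% = 5 µM competing unlabeled TCR2 RNA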
GLD-1 TGE cf – GLD-1 TGE RNA interaction inhibition, confirmation | shares compounds with GLD-1 TGE inh | GLD-1/FL-TGE RNA fluorescence polarization, biochemical | inhibition, % at 5.96 µM | 550 compounds, 10% hits;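 active = average inhibition across triplicates above the hit cutoff set in the primary screen, cut at about 32% in these data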;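 also: 0% = GLD-1 with RNA probe and DMSO and 100% = wells lacking GLD-1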
Starred values were filed as active, the others as inactive; · = not tested or not shown.

SMILES | eLon inh | EBV gp42 block | BCLXL inh | GLD-1 TGE inh | MEX-5 binding | GLD-1 TGE cf
Nc1ccc(O)c2c1C(=O)c1ccccc1C2=O | 31 | 125* | 123* | 82* | -9 | 67*
CC1CN(C(=O)C2CCCC2)C(C)CN1C(=O)C1CCCC1 (configuration not stated) | 3 | -17 | 1 | 2 | -1 | ·
COc1ccc(NC(=O)COc2ccccc2C(N)=O)cc1S(=O)(=O)N1CCCCC1 | -1 | · | · | · | · | ·
CN(C)c1ccc(N/C=C/C(=O)c2ccccc2)cc1 | 0 | -61 | -12 | 5 | · | ·
COc1ccc(CCn2c(=N)c(C(=O)NC3CCCC3)cc3c(=O)n4cccc(C)c4nc32)cc1 | -4 | · | 11 | -5 | -3 | ·
CCOC(=O)c1cc2c(ccn2C)n1CC(=O)N(Cc1ccccc1)c1ccccc1 | 8 | 8 | 6 | 36* | 1 | 56*
CCOc1ccc2[nH]c(=O)c(CN(Cc3cccs3)Cc3nnnn3C(C)(C)CC)cc2c1 | -9 | -4 | 7 | 109* | 1 | -5
CC1CN(C(=O)C2CC2)C(C)CN1C(=O)C1CC1 (configuration not stated) | -4 | -12 | 2 | 34* | -1 | -5
CC1/C(=N/O)CC(c2ccco2)NC1c1ccco1 (configuration not stated) | -6 | 5 | -1 | -1 | 0 | ·
Cc1ccc(-c2nnn(CC(=O)N(CC3CCCO3)C(C(=O)NC3CCCCC3)c3ccc(F)cc3)n2)o1 (configuration not stated) | -6 | -28 | 0 | 3 | -4 | ·
CC(=O)Nc1c(NC(=O)CC#N)[nH]c2c(c1=O)c(=O)n(C)c(=O)n2C | -5 | -5 | 8 | -6 | -2 | ·
CSC1=NC(C)(C)CC2(C)Nc3ccccc3N12 (configuration not stated) | 10 | -6 | 15 | 47* | 0 | 0
CC(=O)c1ccc2c(c1)C1C=CCC1C(c1ccncc1)N2 (configuration not stated) | 7 | 15 | 16 | 3 | -1 | ·
CC(=O)Nc1cccc(C(=O)NC2CCCc3c2cnn3-c2cc(C)cc(C)c2)c1 (configuration not stated) | -12 | · | -6 | 58* | 0 | 1
COc1ccc(OC)c(NC(=O)CSc2nc(=O)n(Cc3ccccn3)c3c2CCC3)c1 | -1 | · | 3 | 10 | 0 | ·
O=C(CCCC(=O)N/N=C\c1ccccn1)N/N=C\c1ccccn1 | -7 | -6 | 0 | 6 | -4 | ·
Cc1ccc(-c2cn3cccnc3n2)cc1NC(=O)c1cccs1 | 4 | -3 | 4 | 31* | -2 | -4
CCOC(=O)[C@H]1[C@H]2COc3ccc(OC)cc3[C@@H]2N2C(=O)CN(Cc3ccc(Cl)cc3)C(=O)[C@@]12C | -5 | · | 16 | 38* | · | 13
COc1ccc(N2CCN(C(=O)COC(=O)Cc3cccc(OC)c3)CC2)cc1 | 1 | · | 1 | 8 | 3 | ·
CCCCNC(=O)CCC(=O)NNc1nc2ccccc2c2nc(C)nn12 | -9 | -3 | 4 | 1 | -8 | ·
CCN1C/C(=C/c2cccs2)c2nc3ccccc3c(C(=O)O)c2C1 | 11 | 28 | 32* | 35* | -27* | 34*
Cc1ccc(S(=O)(=O)N2CCC(C(=O)NC3CC(C)(C)NC(C)(C)C3)CC2)cc1 | -2 | · | -4 | 3 | -1 | ·
CCN1/C(=C/C=C/C=C/C=C/c2sc3ccccc3[n+]2CC)Sc2ccccc21 | -32 | · | 7 | -131 | 27 | ·
CN1C[C@H](C(=O)NC2(C)OC3(O)[C@@H]4CCCN4C(=O)[C@H](Cc4ccccc4)N3C2=O)CC2c3cccc4[nH]cc(c34)C[C@H]21 (some centres not stated) | 14 | · | 36* | 33* | -1 | 2
Oc1c(Br)cc(Br)cc1C=Nc1cccc2ncccc12 | 11 | · | 74* | 53* | -1 | 3
CCOC(=O)c1cc2c(ccn2C)n1CC(=O)N(Cc1ccccc1)c1ccc(F)cc1 | 11 | 0 | 9 | 37* | 0 | 47*
Cc1ccc(S(=O)(=O)Cc2cc(F)c([N+](=O)[O-])cc2[N+](=O)[O-])cc1 | -16 | · | 5 | 3 | 3 | ·
N#Cc1c(-c2ccco2)cc(-c2cccnc2)nc1N | 5 | 2 | 46* | 44* | -1 | -4
COc1ccc(C(=O)NC(C)CCc2ccccc2)cc1[N+](=O)[O-] (configuration not stated) | 4 | · | 0 | -2 | 1 | ·
Nc1cccc2c1C(=O)N(CC(=O)NC13CC4CC(CC(C4)C1)C3)C2=O | 13 | 64* | 32* | 37* | 0 | 29

Bioassay records from PubChem BioAssay.
